Bioassay records (PubChem)
C8 TRAIL sens: caspase-8 TRAIL sensitization; NB7+C8 cells + TRAIL, ATPlite viability luminescence; inhibition (viability loss, TRAIL sensitization), % at 10 µM; 1% of 360,000 active;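 active = compounds causing at least 50% loss of cell viability in the single-dose screen, relative to plate controls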
CF NFkB block: cystic fibrosis NF-kB activation inhibition. AID 588850. KKLEB NF-kB-GFP reporter, PAF-induced, GFP fluorescence overnight. 0.86% of 360,000 active. inhibition, % at 5 µM;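 active = at least 50% inhibition at 5 µM, scaled per plate between neutral and stimulator controls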;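 also: PAF is a Pseudomonas aeruginosa culture filtrate used as stimulus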
iPSC survival up: hiPSC single-cell survival enhancement; ATPlite luminescence; 100% = ROCK inhibitor wells, 0% = DMSO; 0.044% of 360,000 active; survival enhancement, % at 20 µM; in the data active = survival enhancement above about 18%;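 also: cells exposed to compounds for 16 hours before the ATP read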
HIF-2a inh: inhibitors of HIF-2a | 786-0 RCC cells HIF-2a reporter, luciferase luminescence, overnight | 0.72% of 360,000 active | inhibition, % at 18.8 µM | AID 624352;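 active = inhibition of the luminescence signal of 40% or more relative to plate controls, in a single-dose primary screen at 18.75 µM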
PPC-1+TRAIL kill: PPC-1 cancer cell killing with TRAIL present. PPC-1 cells + TRAIL, ATPLite viability luminescence. cell killing (% activity), % at 4 µM or 5 µM. 0.41% of 220,000 active. AID 1443;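 active = cell killing above 50% in the first pass at 4 µM, then a duplicate retest at 5 µM averaging 50% or more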
KKLEB cytotox: CF airway cell cytotoxicity counter-screen; KKLEB CF airway cells viability, ATPlite luminescence, overnight; hits give low values; cells stimulated with P. aeruginosa culture filtrate; activity change (cytotoxicity), % at 5 µM; 0.36% of 360,000 active; AID 602141;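 active = corrected activity change at or below -50% at 5 µM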
Numbers stand for hits; 0 = inactive; - = not tested or not shown. The list is not random: actives were taken first. Their share in the collection is about 2.2%.

SMILES	C8 TRAIL sens	CF NFkB block	iPSC survival up	HIF-2a inh	PPC-1+TRAIL kill	KKLEB cytotox
NC(=S)NN=Cc1nccc2c(C(F)(F)F)cccc12	0	70	0	0	-	0
CC(C)n1c(/C=C/c2ccccc2)nc2ccccc21	51.6	0	0	0	0	0
COc1ccc(-c2cc3cc(OC)c(OC)cc3cn2)cc1	0	0	0	0	-	0
CCOc1ccc(C(=O)Nc2ccccc2-c2ccccc2)cc1Cl	0	0	0	0	0	0
CCOc1ccc(CN(C)C(=O)[C@H](Cc2ccccc2)NC(=O)OCc2ccccc2)cc1OC	51	0	0	0	-	0
N#Cc1c(NC(=O)CSc2nc(-c3ccccc3)cc(C(F)(F)F)n2)sc2c1CCC2	0	0	0	0	0	0
O=C(NCCc1cccc(Cl)c1)c1ccc2c(c1)OCO2	57	0	0	0	-	0
C/C(=N\NC(=O)c1c(Br)c(C)nn1C)c1cccc(NC(=O)c2ccccc2C)c1	0	0	0	0	0	0
FC(F)(F)C1=Nc2cccc3cccc(c23)N1	50.8	0	0	0	-	0
CCC(C(=O)Nc1ccc2[nH]ncc2c1)c1ccccc1 (centres undefined)	0	0	61.5	0	-	0
O=C(NC1CCCC1)C1CC(O)CN1C(=O)Nc1ccccc1 (centres undefined)	0	0	0	0	-	0
Cc1ccc(NC(=S)c2nc3ccccc3[nH]2)c(C)c1	73	0	0	0	0	0
CCC(C)n1ncn(-c2ccc(N3CCN(c4ccc(OCC5COC(Cn6cncn6)(c6ccc(Cl)cc6Cl)O5)cc4)CC3)cc2)c1=O (centres undefined)	0	63	0	0	0	0
Cc1ccc(C)c(N(CC(=O)NCc2ccco2)C(=O)CNS(=O)(=O)c2ccccc2)c1	0	0	0	0	-	0
CN(C)S(=O)(=O)c1ccc(Cl)c(NC(=O)CN2C(=O)NC(C)(C3CC3)C2=O)c1 (centres undefined)	0	0	0	0	0	0
O=C(O)CCCCCN1C(=O)/C(=C/c2cn(-c3ccccc3)nc2-c2cccs2)SC1=S	0	68	0	0	-	0
CC1CC(=O)Nc2ccccc2N1C(=O)Nc1ccc(F)cc1F (centres undefined)	0	0	0	0	0	0
CC(=O)N(c1ccccc1C)C1CCCC1	0	0	0	0	0	0
Cc1ccc(CN(C)C(=O)c2cccc(S(=O)(=O)N3CCc4ccccc4C3)c2)o1	0	0	0	0	-	0
Cc1cn([C@H]2C[C@H](O)[C@@H](/C=C/C(=O)NCc3ccc(N(C)C)cc3)O2)c(=O)[nH]c1=O	0	0	0	0	-	0
COCc1c(C(=O)NCCOc2ccc(Cl)cc2)oc2ccccc12	0	0	0	0	-	0
CCC(C)N(C(=O)COC(=O)CNC(=O)c1sc2ccccc2c1Cl)C1CCS(=O)(=O)C1 (centres undefined)	0	0	0	0	-	0
CCCc1ccc(C(=O)O/N=C(\N)c2ccccn2)cc1	89	0	0	63	-	0
Cc1ccc(NC(=S)c2nc3ccccc3[nH]2)cc1	77	0	0	0	0	0
C=CCN1C(=O)C(=Cc2ccc3c(c2)CCC3)SC1=S	91.6	0	0	0	-	0
SMILES	C8 TRAIL sens	CF NFkB block	iPSC survival up	HIF-2a inh	PPC-1+TRAIL kill	KKLEB cytotox
O=C1C(Cl)=C(NCCCN2CCOCC2)C(=O)c2ccccc21	83	0	0	49	-	0
O=C(Cc1cccs1)Nc1cccc(-c2nc3cc4ccccc4cc3[nH]2)c1	73	81	0	0	0	-71
O=C(Nc1ccc(Br)cc1F)c1ccc2nsnc2c1	0	0	0	0	-	0
O=C(Nc1ccc(Cl)c(Cl)c1)Nc1nnc(-c2ccncc2)s1	0	76	0	0	0	-56
O=C(Nc1cccc([N+](=O)[O-])c1)c1cc2ccccc2cc1O	59.6	59.7	0	0	0	-51.6
CC(C)(C)OC(=O)NCCCC[C@H](NC(=O)c1[nH]cnc1C(=O)Nc1ccc(Cl)cc1)C(=O)OC(C)(C)C	0	0	0	0	0	0
Cc1ccc(S(=O)(=O)/N=C2\C=C(NS(=O)(=O)c3ccccc3)C(=O)c3ccccc32)c(C)c1	0	78	0	0	-	0
CN(c1ccccc1)S(=O)(=O)c1ccc(C(=O)NNC(=O)c2ccccc2F)cc1	0	0	0	0	-	0
O=C(Nc1ccc2c(c1)OCO2)c1ccc2c(c1)OCO2	71	0	0	0	0	0
CCCC(=O)Nc1ccc(C2C(=O)c3ccccc3C2=O)cc1	76	0	0	0	-	0
Oc1ccc(/C=N/NC(=S)Nc2cccnc2)cc1	71	0	0	0	0	0
Cc1c(C(=O)Nc2cccc([N+](=O)[O-])c2)csc1-c1ccccc1	57.2	0	0	0	0	0
C/C(=N\Nc1ncc(Cl)cc1Cl)c1ccccn1	89	0	0	0	0	-59
Cc1ccc(NC(=O)c2ccccc2)s1	53	0	0	0	0	0
Cc1cccnc1NC(=O)Cn1nc(-c2ccccc2)oc1=S	0	0	0	0	63.8	0
Cc1cccc(NC(=O)CCN2CCN(C)CC2)c1	0	0	0	0	-	0
CC(/C=N/NC(=O)c1cccs1)=C\c1ccccc1	58.4	0	0	0	0	0
O=C1C=CN2CCCCC2CC1 (centres undefined)	0	0	0	0	-	0
CC(C)C1C(=O)N(Cc2cn(Cc3ccco3)nn2)CCS(=O)(=O)N1Cc1ccc(-c2cccc(N(C)C)c2)cc1 (centres undefined)	0	0	0	0	-	0
Cc1csc(SCC(=O)c2cc(C)n(Cc3cccs3)c2C)n1	79	0	0	0	0	0
CCC(CO)Oc1cc(NCc2ccccc2)c2ncn(C(C)C)c2c1 (centres undefined)	0	0	0	0	-	0
COc1ccc2nc(C)cc(Nc3ccc(C(=O)O)cc3)c2c1	0	0	0	0	-	0
CCOc1cc(/C=C2\CCC/C(=C\c3cc(Cl)c(O)c(OCC)c3)C2=O)cc(Cl)c1O	0	52	0	89	0	-50
Cc1ccc(NC(=O)c2ccc3c(c2)OCCO3)nc1	74	0	0	0	-	0
O=C(COc1ccc(/C=N/NC(=O)c2cc3ccccc3o2)cc1Br)Nc1ccccc1	59	51	0	0	0	-51
SMILES	C8 TRAIL sens	CF NFkB block	iPSC survival up	HIF-2a inh	PPC-1+TRAIL kill	KKLEB cytotox
COc1ccccc1C(CNc1ccc(S(=O)(=O)N2CCCC2)cc1[N+](=O)[O-])N(C)C (centres undefined)	65	0	0	0	-	0
Cc1cccc(-n2ccc(=O)c(C(=O)Nc3ccc(S(=O)(=O)N4CCOCC4)cc3)n2)c1	0	0	0	0	-	0
NC(=O)c1sc2nc3c(c(-c4ccco4)c2c1N)CCC3	0	76	0	0	0	0
CC[C@@]12C(=O)N(c3ccc(OC)cc3)C(=O)N1[C@H](c1ccc(Cl)cc1)[C@@H]1C(=O)N(C3CCCCC3)C(=O)[C@@H]12	0	0	0	0	-	0
O=C(Cc1cn2ccsc2n1)Nc1ccccn1	0	0	0	0	0	0
COc1ccccc1OCC(=O)Nc1ccc(S(=O)(=O)N2CCCCCC2)cc1	0	0	0	0	0	0
O=[N+]([O-])c1c(Nc2ccccn2)cc(Cl)c2nonc12	85	67	0	96	0	0
CC(C)CC1C(=O)N(Cc2cn(Cc3ccco3)nn2)CCS(=O)(=O)N1Cc1ccc(-c2cccc(CO)c2)cc1 (centres undefined)	0	0	0	0	-	0
CCOCCCNC1=C(Cl)C(=O)c2ccccc2C1=O	0	0	0	0	0	0
